# PubChem BioAssay (NCI)
# Values joined by “and” are separate entries in the source; they are usually repeats but may differ in a detail not shown here. Equal values may be shown once. This is part of a sample that, as a whole, favours compounds with a hit. Of some 83,000 tested, about 20% had one in any assay.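 The endpoint reported here, percent growth, reads 100 for growth as untreated, 0 for no net growth and -100 for all cells dead.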 Active and inactive are the calls of the source. How the source made its calls: active means growth percent below 10; inactive means the rest.
# Key:
# Test in all cases: NCI-60 one-dose screen, 48 h (100 = growth as untreated, 0 = no growth, -100 = all killed)
# SN12C renal = conditions: 10 µM unless noted
# UO-31 renal = conditions: 10 µM unless noted
# ACHN renal = conditions: 10 µM unless noted
# CAKI-1 renal = conditions: 10 µM unless noted
# A498 renal = conditions: 10 µM unless noted
# CCRF-CEM leukemia = conditions: 10 µM unless noted
# MOLT-4 leukemia = conditions: 10 µM unless noted
# RPMI-8226 leukemia = conditions: 10 µM
# OVCAR-8 ovarian = conditions: 10 µM unless noted
# OVCAR-5 ovarian = conditions: 10 µM unless noted
# OVCAR-4 ovarian = conditions: 10 µM unless noted
# SK-OV-3 ovarian = conditions: 10 µM
# IGROV1 ovarian = conditions: 10 µM unless noted
# OVCAR-3 ovarian = conditions: 10 µM unless noted
# HS 578T breast = conditions: 10 µM unless noted
# NCI/ADR-RES ovarian = conditions: 10 µM unless noted
# TK-10 renal = conditions: 10 µM unless noted
# SR leukemia = conditions: 10 µM unless noted
structure (smiles),measurement,setting,value
CC(=O)Nc1ccccc1-c1n[nH]c(=O)[nH]c1=O,growth,SN12C renal,104% (inactive)
same,growth,UO-31 renal,79.1% (inactive)
same,growth,ACHN renal,95.3% (inactive)
same,growth,CAKI-1 renal,83% (inactive)
same,growth,A498 renal,87.8% (inactive)
same,growth,CCRF-CEM leukemia,105% (inactive)
same,growth,MOLT-4 leukemia,109% (inactive)
same,growth,RPMI-8226 leukemia,103% (inactive)
same,growth,OVCAR-8 ovarian,106% (inactive)
same,growth,OVCAR-5 ovarian,96.4% (inactive)
same,growth,OVCAR-4 ovarian,93.6% (inactive)
same,growth,SK-OV-3 ovarian,99.1% (inactive)
same,growth,IGROV1 ovarian,104% (inactive)
same,growth,OVCAR-3 ovarian,113% (inactive)
same,growth,HS 578T breast,77.9% (inactive)
same,growth,NCI/ADR-RES ovarian,102% (inactive)
CC(=O)OCC1=C(C)C[C@H]([C@@H](COC(C)=O)C2CCC3C4C[C@H]5O[C@]56CC=CC(=O)[C@]6(C)C4CC[C@@]32C)OC1=O (some centres not stated),growth,TK-10 renal,-97.1% [50 µM] (active) and -100% [50 µM] (active)
Nc1nc(Nc2cc(F)c(Cl)c(F)c2)cc(=O)[nH]1,growth,TK-10 renal,111% [100 µM] (inactive) and 27.1% [100 µM] (inactive)
CC[Si](CC)(CC)OC1[C@@H](O[Si](CC)(CC)CC)[C@@H](CNC(=O)NC)O[C@H]1n1cnc2c(NC(=O)Nc3ccccc3)ncnc21 (some centres not stated),growth,SN12C renal,93.6% (inactive)
same,growth,UO-31 renal,40.1% (inactive)
same,growth,ACHN renal,88.4% (inactive)
same,growth,CAKI-1 renal,69% (inactive)
same,growth,A498 renal,38.6% (inactive)
same,growth,CCRF-CEM leukemia,38.5% (inactive)
same,growth,MOLT-4 leukemia,-10.9% (active)
same,growth,RPMI-8226 leukemia,3.35% (active)
same,growth,OVCAR-8 ovarian,92.7% (inactive)
same,growth,OVCAR-5 ovarian,93.6% (inactive)
same,growth,OVCAR-4 ovarian,94.4% (inactive)
same,growth,SK-OV-3 ovarian,98.2% (inactive)
same,growth,IGROV1 ovarian,73.6% (inactive)
same,growth,OVCAR-3 ovarian,66.6% (inactive)
same,growth,HS 578T breast,69.9% (inactive)
same,growth,NCI/ADR-RES ovarian,91.8% (inactive)
Nc1c(Br)cc(Br)cc1-c1n[nH]c(=O)[nH]c1=O,growth,SN12C renal,109% (inactive)
same,growth,UO-31 renal,74.3% (inactive)
same,growth,ACHN renal,91.9% (inactive)
same,growth,CAKI-1 renal,86.4% (inactive)
same,growth,A498 renal,91.7% (inactive)
same,growth,MOLT-4 leukemia,65.8% (inactive)
same,growth,SR leukemia,7.84% (active)
same,growth,RPMI-8226 leukemia,99.6% (inactive)
same,growth,OVCAR-8 ovarian,105% (inactive)
same,growth,OVCAR-5 ovarian,97.2% (inactive)
same,growth,OVCAR-4 ovarian,98.5% (inactive)
same,growth,SK-OV-3 ovarian,93.4% (inactive)
same,growth,IGROV1 ovarian,105% (inactive)
same,growth,OVCAR-3 ovarian,113% (inactive)
same,growth,HS 578T breast,78.3% (inactive)
same,growth,NCI/ADR-RES ovarian,103% (inactive)
CCOC(=O)/C(C#N)=C(/NNc1ccccc1)c1ccncc1C(=O)O,growth,TK-10 renal,79.5% [100 µM] (inactive) and -58% [100 µM] (active)
Cc1ccc(/C=N/Nc2ccc3ccccc3n2)s1,growth,TK-10 renal,50.5% [100 µM] (inactive) and 7.78% [100 µM] (active)
